Data taken from PubChem BioAssay (NCI).
This is part of a sample that, as a whole, favours compounds with a hit. Of some 83,000 tested, about 20% had one in any assay.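 In brief: 96-well plates, 48 h treatment, single concentration, percent growth endpoint.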 Values without a mark were called inactive. Active and inactive are the calls of the source. The calls were made as follows: active = growth percent below 10; inactive = the rest.

Experiments:
Assay in all cases: NCI-60 one-dose screen, 48 h (100 = growth as untreated, 0 = no growth, -100 = all killed)
Conditions in all cases: 10 µM unless noted
EKVX NSCLC = system: EKVX NSCLC
TK-10 renal = system: TK-10 renal
ACHN renal = system: ACHN renal
CAKI-1 renal = system: CAKI-1 renal
A498 renal = system: A498 renal
CCRF-CEM leukemia = system: CCRF-CEM leukemia
MOLT-4 leukemia = system: MOLT-4 leukemia
UO-31 renal = system: UO-31 renal
SN12C renal = system: SN12C renal

Compound	growth (EKVX NSCLC)	growth (TK-10 renal)	growth (ACHN renal)	growth (CAKI-1 renal)	growth (A498 renal)	growth (CCRF-CEM leukemia)	growth (MOLT-4 leukemia)	growth (UO-31 renal)	growth (SN12C renal)
C/C(=N\NC(=O)Cn1c(-c2ccc(S(C)(=O)=O)cc2)nc2ccccc21)c1ccc(Cl)cc1	101%	109%	93.6%	91.9%	104%	77%	79.7%		
CCn1cc(-c2ccnc3[nH]c(-c4cccc(CN(C)C)c4)cc23)c(-c2ccc(NC(=O)N(C)C)cc2)n1	55.4%	44.3%	15.4%	6.96% (active)	-34.1% (active)	4.15% (active)	7.17% (active)	-10.7% (active)	
C[C@@H](Nc1cc(F)cc(F)c1)c1cc(C(=O)N(C)C)cc2c(=O)cc(N3CCOCC3)oc12	68.2%	32.8%	49.9%	33.6%	-38.1% (active)	70.3%	25.3%	24.2%	
CC1(O)CC(c2nc(-c3ccc4ccc(-c5ccccc5)nc4c3)c3c(N)nccn23)C1 (configuration not stated)	58.8%	42.6%	31.7%	10.1%	-3.83% (active)	27.1%	12.9%	6.56% (active)	
Cc1nc2cc(-c3nn(C(C)C)c4ncnc(N)c34)ccc2o1	-10.3% (active)	-47% (active)	-13.4% (active)	-36.7% (active)	-55.5% (active)		-8.69% (active)		1.14% (active)
CCN1CCN(CCCN(C[C@H]2Cc3ccccc3CN2)[C@H]2CCCc3cccnc32)CC1	84%	85.6%	87.6%	74.4%	86.6%	79.6%	69.8%		
Cc1c(CN2CCN(C(=O)[C@H](C)O)CC2)sc2c(N3CCOCC3)nc(-c3cnc(N)nc3)nc12	1.75% (active)	-31.4% (active)	-11% (active)	-17.8% (active)	-52.9% (active)	7.59% (active)	1.65% (active)	-30.6% (active)	
Clc1ccc(C(Cn2ccnc2)OCc2ccsc2Cl)c(Cl)c1 (configuration not stated)	48.4%	71.6%	56.9%	42.4%	49.8%	43.4%	17.3%		65.6%
CCCCCc1ccc(C)cc1OC(=O)CCl	117%	105%	105%	91.7%	105%	102%	102%	66.9%	
COc1cc2nccc(Oc3ccc(NC(=O)C4(C(=O)Nc5ccc(F)cc5)CC4)cc3)c2cc1OC	23.4%	15.1%	4.85% (active)	-14.9% (active)	-44.2% (active)		11.6%		9.57% (active)
O=c1[nH]ccc2c(S(=O)(=O)N3CCCNCC3)cccc12	65.4%	26%	41.7%	55.5%	36.3%	89.1%	84.9%	40.6%	
CCN1CCN(Cc2ccc(NC(=O)Nc3nc(-c4cc(OC)c(OC)c(OC)c4)cs3)cc2C(F)(F)F)CC1	26.8%	62.4%	20.8%	55.2%	51.6%	0.288% (active)	-18.9% (active)	53.2%	
COc1ccc(COc2cc3oc(=O)c4cc(C(C)O)ccc4c3cc2OC)cc1 (configuration not stated)	68.9%	73.5%	48.4%	55.9%	84.6%	77.1%	54.5%	64.5%	
CC#CC(=O)N1CCC[C@H]1c1nc(-c2ccc(C(=O)Nc3ccccn3)cc2)c2c(N)nccn12	92.1%	72.8%	73.6%	72.9%	111%		89.4%		72.3%
CNC(=O)c1cccc2cc(Oc3ccnc4cc(OCC5(N)CC5)c(OC)cc34)ccc12	84.1%	63.9%	30.9%	38.2%	57.1%	44.4%	30.6%	37.6%	
N#Cc1ccc(-n2nnc3ccccc32)cc1C#N	79.2%	134%	103%	85.4%	72.8%	93.1%	93.3%	88.5%	
Cc1cccc(C)c1N1C(c2ccccc2)=NNC12C=CC(=O)c1c(O)cccc12 (configuration not stated)	91.3%	111%	88.6%	101%	109%	95.9%	76.9%	48.4%	
C[C@@H](Oc1cc(-c2cnn(C3CCNCC3)c2)cnc1N)c1c(Cl)ccc(F)c1Cl	0.0738% (active)	-36.2% (active)	-45.9% (active)	-64.1% (active)	-68.3% (active)	-19.5% (active)	-34.5% (active)	-73.4% (active)	
C=CC(=O)N1CCC(Oc2cc3c(Nc4ccc(Cl)c(Cl)c4F)ncnc3cc2OC)CC1	18.7%	-7.41% (active)	-3.88% (active)	-34.2% (active)	-69.8% (active)		-10.5% (active)	-31.6% (active)	
Brc1ccc([I+]c2ccc(Br)cc2)cc1	19.3%	-18% (active)	39%	51.2%	71.6%	20.3%	19.9%		-26.9% (active)
CC(=O)c1c(C)c2cnc(Nc3ccc(N4CCNCC4)cn3)nc2n(C2CCCC2)c1=O	58.8%	32.4%	17.1%	26.3%	31.7%	12.2%	11%	20.2%	
